Shown are actives, neighbours in structure and some others; about 7.1% of the full set was active somewhere.
SW480 rereplic: A quantitative high throughput screen for small molecules that induce DNA re-replication in SW480 colon adenocarcinoma cells; SW480 DNA re-replication, Hoechst DNA content imaging, 48 h; Potency, µM (titrated, usually from 46.1 µM), inactives show top-dose re-replication activation, usual class: activators; hit rate 1.8% among 340,000; also: % of control where 0% means no effect; nearly all actives have a fitted effect of over 55% in size
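Image-based read-out: total Hoechst fluorescence of nuclei (405 nm excitation, 500-530 nm emission), with hits raising the fraction of high-intensity nuclei. SW480 colon cells incubated 48 hr with compounds at 37 C.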
p53 reactivator: qHTS assay for re-activators of p53 using a Luc reporter; H1299 p53-A138V BP100-luciferase reporter, luminescence, 24 h; Potency, µM (titrated, usually from 92.2 µM), for the others: top-dose activity change, positive = activation, most hits filed as activators; hit rate 0.063% among 320,000; also: % of control where 0% means no effect; nearly all actives have a fitted effect of over 45% in size
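p53-null H1299 cells stably carrying temperature-sensitive p53-A138V and a BP100-luciferase reporter were pinned with compounds (4-point, 1:5 series) and held 24 hrs at 37 deg C. Luminescence was read 10 min after detection reagent.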
ELG1 DNA repair: qHTS screen for small molecules that inhibit ELG1-dependent DNA repair in human embryonic kidney (HEK293T) cells expressing luciferase-tagged ELG1; HEK293T ELG1-luciferase reporter, luminescence, 16 h; DNA damage induced by 5-fluorouridine; Potency, µM (titrated, usually from 46.1 µM), inactives show at the highest dose activity change, negative = inhibition, actives largely listed as inhibitors; hit rate 2.3% among 330,000; AID 504467, 2011; also: % is scaled to controls: 0 for no effect and ±100 for the full control effect; nearly all actives have a fitted effect of over 55% in size
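HEK293T cells expressing luciferase-tagged ELG1 (2,000/well) received 5-Fluorouridine plus compound or DMSO for 16 hr at 37 °C. Luciferase was read by ONE-Glo luminescence after 30 min at room temperature.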
MCF10A rerep: A quantitative high throughput screen for small molecules that induce DNA re-replication in MCF 10a normal breast cells; hit rate 2.9% among 350,000; MCF 10A DNA re-replication, Hoechst nuclear intensity, 48 h; AID 624296, 2012; Potency, µM (doses to about 46.1 µM), inactives show top-dose activity, positive = re-replication, most hits filed as activators; also: % of control where 0% means no effect; nearly all actives have a fitted effect of over 50% in size
ELG1 genotoxic: qHTS screen for small molecules that induce genotoxicity in human embryonic kidney (HEK293T) cells expressing luciferase-tagged ELG1 | AID 504466, 2011 | HEK293T ELG1-luciferase reporter, luminescence, 16 h | hit rate 1.3% among 330,000 | Potency, µM (doses to about 46 µM), inactives show top-dose activity change, positive = activation, most hits filed as activators; also: % of control where 0% means no effect; nearly all actives have a fitted effect of over 60% in size
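16 hr compound incubation (37 °C, 5% CO2) of HEK293T cells carrying luciferase-tagged ELG1; luciferase then measured by ONE-Glo luminescence after 30 min at RT.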
AT treatment: qHTS Assay for Identifying a Potential Treatment of Ataxia-Telangiectasia; F2112 A-T fibroblasts, KAP-1 phosphorylation AlphaLISA; neocarzinostatin DNA damage 30 min before lysis; Potency, µM (doses to about 57.5 µM), for inactives: at the highest dose activation, usual class: activators; hit rate 0.19% among 320,000; AID 485349, 2010; also: % of control where 0% means no effect; nearly all actives have a fitted effect of over 45% in size
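hTERT-immortalized A-T patient fibroblasts (F2112), 500 cells/well in OPTI-MEM, 1% FBS, got compounds for 60 min, then NCS for 30 min at 37C. Lysates were then assayed for phospho-KAP-1 by AlphaLISA (anti-pKAP1 donor, anti-KAP1 acceptor beads), 6 hr at 25C.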
Numbers without * were called inactive; ? = inconclusive; . = no result given; [ ] = dose if it differs, or a comment. Calls follow the shape of the dose curve; as a rule, active = well fitted curve in the direction sought with a large enough effect; inconclusive = small, poorly fitted or top-dose-only effect, or another doubt; inactive = no such curve, though single readings can be large; an effect the other way counts as inactive or inconclusive. Potency is read from the fitted curve at half-maximal effect.

SMILES | SW480 rereplic | p53 reactivator | ELG1 DNA repair | MCF10A rerep | ELG1 genotoxic | AT treatment
CS(=O)(=O)c1ccc(Cl)c(NC(=O)COC(=O)CCN2C(=O)C3CC=CCC3C2=O)c1 (configuration not stated) | -8% | . | . | 3% | . | .
Oc1c(N=NC(=S)Nc2ccccc2F)c2ccccc2n1Cc1ccccc1 | 1% | 1% | 8.2µM* | ? | -13% | -4%
O=C(NN(c1ccccc1)c1ccccc1)c1ccc([N+](=O)[O-])o1 | 12µM* | -17% | -21% | ? | 0% | 8%
Cc1ccc(C)c(N2CCN(C(=O)CCc3nc(-c4ccccc4F)no3)CC2)c1 | 3% | 6% | ? | 16µM* | -3% | 2%
CN(C)CCN1CC(O)=C(c2nc3ccccc3s2)C1=N | 3% | 3% | -5% | 18µM* | 0% | 2%
COc1ccc(NC(=O)[C@H](Cc2c[nH]c3ccccc23)NC(=O)[C@@H]2Cc3ccccc3CN2)cc1 | ? | . | ? | 15µM* | -11% | -3%
CCN(C(=O)COC(=O)CNC(=O)c1ccc(Cl)cc1Cl)c1c(N)n(Cc2ccccc2)c(=O)[nH]c1=O | 3% | 1% | 3% | -5% | 1% | 5%
Nc1nc(=O)c2ccccc2s1 | -5% | . | . | 4% | . | .
CC(=O)Nc1ccc(NC(=O)COc2ccc(Cl)cc2Cl)cc1 | 20% | 5% | ? | ? | 1% | -4%
COc1ccc(C2=CN3CCCCC3CC2=O)cc1OC (configuration not stated) | -13% | ? | ? | ? | ? | 8%
c1coc(-c2nnc(-c3ccc4c(c3)OCO4)o2)c1 | . | ? | ? | . | 8.2µM* | 9%
CC12CCC(=O)N1C(C(=O)N1CCN(c3ccc(C(F)(F)F)cc3[N+](=O)[O-])CC1)CS2 (configuration not stated) | 2% | 4% | ? | 15% | -8% | -4%
CCn1ncc(Br)c1C(=O)NC1CCCCCCC1 | -7% | 4% | 6% | -31% | -2% | 0%
COC(=O)[C@@]1(Cc2ccc(OC)cc2)[C@H]2c3cc(C(=O)N(C)C)n(Cc4ccc(OC(F)(F)F)cc4)c3C[C@H]2CN1C(=O)c1ccccc1 | 18µM* | 5% | ? | ? | -1% | -6%
O=C(/C=C/c1ccc(Br)cc1)NC(=O)c1ccccc1O | ? | -2% | ? | 5%[9.22 µM] | ? | 2%
O=C1/C(=C\c2ccc(O)cc2)SC(=S)N1Cc1ccccc1 | ? | -2% | 3% | 12% | 1% | 3%
COc1ccc2nc(NC(=O)c3ccc([N+](=O)[O-])o3)sc2c1 | 7.3µM* | . | ? | 4.6µM* | 21% | -6%
CCCCCOc1ccc(Br)cc1/C(C)=N/NC1=NCCN1 | 3.3µM* | 7% | ? | 3.3µM* | 1% | .
COCCCNC(=O)CNC(=O)c1nn(-c2ccc(OC)c(Cl)c2)c(=O)c2ccccc12 | 16% | -2% | -5% | 0% | 0% | -9%
Cc1csc(NC(=O)c2cccc(C)c2C)n1 | -3% | ? | ? | 5% | ? | 2%
Cn1c(=O)c2c(nc(N/N=C/c3cccs3)n2Cc2ccccc2)n(C)c1=O | -5% | 11% | 6.5µM* | 5% | 0% | 6%
CCC(C)(C)c1ccc(OCCCC[n+]2ccc(C)cc2)c(C(C)(C)CC)c1 | 26% | -11% | 10µM* | 23µM* | -6% | 3%
CC1C2(C)OC(=N)C(C#N)(C(C)O2)C1(C#N)C#N (configuration not stated) | 1.3µM* | -1% | -10% | ? | 3% | -4%
COc1ccc(C(=O)COC(=O)c2cc(S(=O)(=O)NCc3ccccc3)ccc2O)cc1 | -2% | 3% | 6% | -1% | 0% | 7%
Cc1cc(C)c2nc(NNC(=O)c3ccc(S(=O)(=O)N4CCCC(C)C4)cc3)sc2c1 (configuration not stated) | ? | ? | ? | 15µM* | -1% | -1%
SMILES | SW480 rereplic | p53 reactivator | ELG1 DNA repair | MCF10A rerep | ELG1 genotoxic | AT treatment
Cc1ccc(C(=O)NC(C(=O)NC2CCCC2)c2ccccc2)cc1 (configuration not stated) | 2% | -1% | -1% | -1% | -1% | 3%
COc1ccccc1N(C(=O)CCl)c1cn(C(C)=O)c2ccccc12 | ? | -13% | 12µM* | ? | -18% | 35%
COC(=O)c1ccccc1NC(=O)CSc1nc(Nc2ccccc2)nc(N2CCOCC2)n1 | -9% | -5% | ? | 16% | 0% | 28%
NC(=O)C1CN(C(=O)c2cccc(S(=O)(=O)N3CCc4ccccc43)c2)c2ccccc2O1 (configuration not stated) | -4% | -12% | ? | 1% | -5% | -6%
Cc1cc2c(c(C)c1CCO[C@@H]1O[C@H](CO)[C@@H](O)[C@H](O)[C@H]1O)C(=O)[C@@H](C)[C@@H]2O | -2% | -15% | 2% | 18µM* | 3% | -1%
CCCCCCCCOC(=O)c1c(CSC(=N)N)n(C)c2cc(Br)c(OC(C)=O)cc12 | ? | 7% | ? | 3.3µM* | ? | -3%
CCN(c1ccccc1)S(=O)(=O)c1cccc(C(=O)NCC(c2cccs2)N2CCOCC2)c1 (configuration not stated) | -5% | 2% | -15% | 6% | 0% | 11%
COc1ccc(NC(=O)c2ccc(OC)c(S(=O)(=O)N3CCCCC3C)c2)cn1 (configuration not stated) | -17% | 5% | -19% | 0% | 0% | -13%
CC1(c2ccccc2)NC(=O)N(CC(=O)Nc2ccccc2C(=O)NC2CC2)C1=O (configuration not stated) | ? | -7% | 17% | 0% | -1% | 4%
Cc1c(C)c2ccc(OCC(=O)NCCN3CCOCC3)c(C)c2oc1=O | -2% | -15% | ? | 6% | 11% | 1%
CCOC(=O)C1CCCN(C(=O)c2ccc(Cn3c(=S)[nH]c4cc(C(=O)OC)ccc4c3=O)cc2)C1 (configuration not stated) | ? | 0% | ? | 16µM* | -21% | 1%
O=C(C1CCN(S(=O)(=O)c2cccnc2)CC1)N1CCN(c2cccc(Cl)c2)CC1 | -8% | -7% | 21µM* | 1% | -12% | 17%
COc1cc(CNC(=O)c2cnccn2)cc(OC)c1 | -13% | . | . | 1% | . | .
Cc1ccc(NC(=O)CCC(=O)NNC(=O)COc2ccc([N+](=O)[O-])cc2)c(C)c1 | 2% | 5% | 19% | 1.6µM* | -1% | 2%
O=C(CCC1CCCN(C(=O)c2ccco2)C1)NCc1ccccc1F (configuration not stated) | 4% | 3% | -4% | 4% | 4% | 3%
Cc1cccc(-c2nn(-c3ccccc3)cc2C(=O)N2CCN(C3CCS(=O)(=O)C3)CC2)c1 (configuration not stated) | 0% | -5% | 14% | 1% | 0% | -16%
Cc1ccc(NC(=O)c2cc3cccc([N+](=O)[O-])c3[nH]2)cc1 | 0% | ? | ? | 3% | ? | -1%
